Our source for the Percent Effect values is ChEMBL document CHEMBL3988442, “University of Dundee, Small-Polar-MMV Screening Library” (2021).

What all share (parameters): scale not given: direction of the effect not stated beside the values
Test [1] deals with Protein translocase subunit SecA (Escherichia coli (strain K12)) (UniProt P10408). Nature of the test: Assay to Identify E. coli SecA ATPase Inhibitors. The test is classed as functional. The settings on record: 30 µM.
Test [2] addresses T1, Ubiquitin-activating enzyme e1, putative (Leishmania donovani (strain BPK282A1)) (UniProt E9BSI1).
T1 sequence (whole entry): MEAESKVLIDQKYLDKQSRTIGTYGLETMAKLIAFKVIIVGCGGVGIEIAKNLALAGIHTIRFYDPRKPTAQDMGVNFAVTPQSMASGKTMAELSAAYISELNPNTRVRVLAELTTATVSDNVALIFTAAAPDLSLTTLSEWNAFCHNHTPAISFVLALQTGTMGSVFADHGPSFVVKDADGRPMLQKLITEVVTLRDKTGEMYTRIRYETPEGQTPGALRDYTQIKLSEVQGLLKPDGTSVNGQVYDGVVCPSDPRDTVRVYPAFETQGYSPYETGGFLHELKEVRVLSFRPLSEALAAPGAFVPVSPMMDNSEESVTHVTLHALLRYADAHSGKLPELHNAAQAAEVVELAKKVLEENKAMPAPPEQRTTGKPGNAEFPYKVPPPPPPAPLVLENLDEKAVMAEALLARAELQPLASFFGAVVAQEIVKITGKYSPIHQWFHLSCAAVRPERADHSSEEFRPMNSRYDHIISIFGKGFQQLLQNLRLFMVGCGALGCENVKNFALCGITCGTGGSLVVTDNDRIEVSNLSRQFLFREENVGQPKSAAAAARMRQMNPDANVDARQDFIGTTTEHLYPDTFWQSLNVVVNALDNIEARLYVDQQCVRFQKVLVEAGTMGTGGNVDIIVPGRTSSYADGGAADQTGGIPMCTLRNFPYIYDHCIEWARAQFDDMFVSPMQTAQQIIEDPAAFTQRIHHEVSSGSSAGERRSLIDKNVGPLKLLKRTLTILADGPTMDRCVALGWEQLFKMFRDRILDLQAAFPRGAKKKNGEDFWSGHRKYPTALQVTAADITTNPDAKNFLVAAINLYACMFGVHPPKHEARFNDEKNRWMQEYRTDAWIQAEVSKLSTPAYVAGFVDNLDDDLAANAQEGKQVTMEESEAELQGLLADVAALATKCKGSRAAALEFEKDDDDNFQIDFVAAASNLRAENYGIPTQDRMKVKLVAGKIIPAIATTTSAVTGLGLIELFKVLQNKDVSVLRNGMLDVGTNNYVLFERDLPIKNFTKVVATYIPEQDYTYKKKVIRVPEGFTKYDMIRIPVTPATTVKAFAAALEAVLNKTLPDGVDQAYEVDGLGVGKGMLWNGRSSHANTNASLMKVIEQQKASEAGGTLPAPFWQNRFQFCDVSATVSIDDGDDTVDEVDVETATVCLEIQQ
Kind of test: Leishmania donovani Ubiquitin Activating Enzyme (LdE1). The class given is functional. The settings on record: 30 µM.

For test [3], the target named is Sialic acid-binding Ig-like lectin 9 (Homo sapiens) (UniProt Q9Y336). Kind of test: Hs-Siglec9 ALPHAscreen SOP 20170721. The settings on record: 10 µM.
Chain of Sialic acid-binding Ig-like lectin 9 (Homo sapiens) (Q9Y336 whole entry): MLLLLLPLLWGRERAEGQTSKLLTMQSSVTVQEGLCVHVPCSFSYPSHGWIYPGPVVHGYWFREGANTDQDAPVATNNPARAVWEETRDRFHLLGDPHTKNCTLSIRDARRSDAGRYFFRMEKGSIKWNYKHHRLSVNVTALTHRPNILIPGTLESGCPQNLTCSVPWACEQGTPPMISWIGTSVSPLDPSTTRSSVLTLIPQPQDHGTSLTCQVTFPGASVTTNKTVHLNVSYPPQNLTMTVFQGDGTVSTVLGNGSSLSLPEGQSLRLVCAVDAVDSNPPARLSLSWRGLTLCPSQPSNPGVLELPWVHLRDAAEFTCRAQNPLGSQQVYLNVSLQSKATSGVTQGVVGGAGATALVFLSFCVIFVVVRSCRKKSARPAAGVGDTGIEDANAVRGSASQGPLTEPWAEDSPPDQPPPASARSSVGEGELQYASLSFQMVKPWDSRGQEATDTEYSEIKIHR
Test [4] concerns Trypanosoma cruzi. Nature of the test: Trypanosoma cruzi phosphomannomutase and mannose-1-phosphate guanylyltransferase assay. The test is classed as functional. The settings on record: 10 µM.
Test [5] has as its target T2, Arginase-2, mitochondrial (Homo sapiens) (UniProt P78540).
T2 sequence (whole entry): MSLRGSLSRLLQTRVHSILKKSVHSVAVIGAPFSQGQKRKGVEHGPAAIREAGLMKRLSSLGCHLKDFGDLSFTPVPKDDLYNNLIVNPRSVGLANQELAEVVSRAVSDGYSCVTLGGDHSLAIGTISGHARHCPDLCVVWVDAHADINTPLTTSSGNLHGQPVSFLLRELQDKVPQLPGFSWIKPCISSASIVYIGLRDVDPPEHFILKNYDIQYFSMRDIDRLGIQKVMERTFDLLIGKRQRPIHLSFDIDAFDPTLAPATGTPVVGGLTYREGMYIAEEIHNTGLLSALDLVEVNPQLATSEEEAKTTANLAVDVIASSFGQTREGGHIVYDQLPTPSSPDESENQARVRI
Nature of the test: in vitro enzyme assay to detect the production of urea directly proportional to the activity of Arginase II. Also: in the data most compounds retested in dose-response had high values. The class given is functional. The settings on record: 33.3 µM.

For test [6], the target named is T3, Proteasome subunit beta (Trypanosoma cruzi) (UniProt O96673).
T3 sequence (whole entry): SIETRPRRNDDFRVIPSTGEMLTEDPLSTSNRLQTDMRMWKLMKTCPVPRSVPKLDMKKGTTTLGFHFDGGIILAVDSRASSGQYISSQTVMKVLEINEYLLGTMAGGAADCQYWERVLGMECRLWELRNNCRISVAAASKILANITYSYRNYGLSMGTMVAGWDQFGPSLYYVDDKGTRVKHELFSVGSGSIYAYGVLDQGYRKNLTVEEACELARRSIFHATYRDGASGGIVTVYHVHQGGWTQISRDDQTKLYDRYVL
Kind of test: Trypanosoma cruzi proteasome chymotrypsin-like activity (TcProtChymo) assay. Also: in the data most compounds retested in dose-response had high values. The test is classed as functional. The following applies: 9.37 µM.

Test [7] is filed under the species Homo sapiens. Kind of test: To identify inhibition of the IFN signalling (Jak-Stat) pathway via expression of an eGFP reporter gene under the control of an IFN-stimulated response element (ISRE) containing MxA promoter. The test is classed as functional. The following applies: 30 µM. A general note: Reporter assays use an easily measured gene product as a stand-in for the process of interest.

The target of test [8] is T4, Tyrosyl-tRNA synthetase, putative (Trypanosoma cruzi (strain CL Brener)) (UniProt Q4DSP6).
T4 sequence (whole entry): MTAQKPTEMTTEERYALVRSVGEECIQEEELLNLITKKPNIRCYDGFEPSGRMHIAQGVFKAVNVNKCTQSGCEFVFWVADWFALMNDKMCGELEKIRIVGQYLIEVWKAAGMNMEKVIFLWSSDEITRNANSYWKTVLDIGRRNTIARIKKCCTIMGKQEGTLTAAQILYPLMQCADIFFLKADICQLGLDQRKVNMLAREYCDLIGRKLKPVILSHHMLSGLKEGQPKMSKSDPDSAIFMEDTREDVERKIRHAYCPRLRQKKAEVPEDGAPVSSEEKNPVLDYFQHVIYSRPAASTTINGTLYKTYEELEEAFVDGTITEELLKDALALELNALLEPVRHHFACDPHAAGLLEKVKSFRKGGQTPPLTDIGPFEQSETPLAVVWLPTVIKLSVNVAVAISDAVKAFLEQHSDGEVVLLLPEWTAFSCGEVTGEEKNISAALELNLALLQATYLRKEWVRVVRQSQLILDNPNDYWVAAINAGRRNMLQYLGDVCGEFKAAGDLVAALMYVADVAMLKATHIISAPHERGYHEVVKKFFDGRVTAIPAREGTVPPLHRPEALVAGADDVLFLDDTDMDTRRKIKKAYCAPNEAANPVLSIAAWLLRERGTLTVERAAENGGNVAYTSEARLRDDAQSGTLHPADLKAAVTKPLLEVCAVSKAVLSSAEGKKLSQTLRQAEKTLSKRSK
Kind of test: Trypanosoma cruzi tyrosyl tRNA synthetase (TcYRS) _High Tyrosine SOP. Also: in the data most compounds retested in dose-response had high values. The following applies: 30 µM. The test is classed as functional.

For test [9], the target named is T4, Tyrosyl-tRNA synthetase, putative (Trypanosoma cruzi (strain CL Brener)). Nature of the test: Trypanosoma cruzi tyrosyl tRNA synthetase (TcYRS) SOP. The class given is functional. The settings on record: 30 µM.
The target of test [10] is Chromo domain-containing protein 1 (Saccharomyces cerevisiae (strain ATCC 204508 / S288c) (Baker's yeast)) (UniProt P32657). Nature of the test: ScCHD-1 Enzyme Inhibition Assay. Also: in the data most compounds retested in dose-response had high values. The class given is functional. The following applies: 30 µM.
Chain of Chromo domain-containing protein 1 (Saccharomyces cerevisiae (strain ATCC 204508 / S288c) (Baker's yeast)) (P32657 whole entry, the tested form may be a part): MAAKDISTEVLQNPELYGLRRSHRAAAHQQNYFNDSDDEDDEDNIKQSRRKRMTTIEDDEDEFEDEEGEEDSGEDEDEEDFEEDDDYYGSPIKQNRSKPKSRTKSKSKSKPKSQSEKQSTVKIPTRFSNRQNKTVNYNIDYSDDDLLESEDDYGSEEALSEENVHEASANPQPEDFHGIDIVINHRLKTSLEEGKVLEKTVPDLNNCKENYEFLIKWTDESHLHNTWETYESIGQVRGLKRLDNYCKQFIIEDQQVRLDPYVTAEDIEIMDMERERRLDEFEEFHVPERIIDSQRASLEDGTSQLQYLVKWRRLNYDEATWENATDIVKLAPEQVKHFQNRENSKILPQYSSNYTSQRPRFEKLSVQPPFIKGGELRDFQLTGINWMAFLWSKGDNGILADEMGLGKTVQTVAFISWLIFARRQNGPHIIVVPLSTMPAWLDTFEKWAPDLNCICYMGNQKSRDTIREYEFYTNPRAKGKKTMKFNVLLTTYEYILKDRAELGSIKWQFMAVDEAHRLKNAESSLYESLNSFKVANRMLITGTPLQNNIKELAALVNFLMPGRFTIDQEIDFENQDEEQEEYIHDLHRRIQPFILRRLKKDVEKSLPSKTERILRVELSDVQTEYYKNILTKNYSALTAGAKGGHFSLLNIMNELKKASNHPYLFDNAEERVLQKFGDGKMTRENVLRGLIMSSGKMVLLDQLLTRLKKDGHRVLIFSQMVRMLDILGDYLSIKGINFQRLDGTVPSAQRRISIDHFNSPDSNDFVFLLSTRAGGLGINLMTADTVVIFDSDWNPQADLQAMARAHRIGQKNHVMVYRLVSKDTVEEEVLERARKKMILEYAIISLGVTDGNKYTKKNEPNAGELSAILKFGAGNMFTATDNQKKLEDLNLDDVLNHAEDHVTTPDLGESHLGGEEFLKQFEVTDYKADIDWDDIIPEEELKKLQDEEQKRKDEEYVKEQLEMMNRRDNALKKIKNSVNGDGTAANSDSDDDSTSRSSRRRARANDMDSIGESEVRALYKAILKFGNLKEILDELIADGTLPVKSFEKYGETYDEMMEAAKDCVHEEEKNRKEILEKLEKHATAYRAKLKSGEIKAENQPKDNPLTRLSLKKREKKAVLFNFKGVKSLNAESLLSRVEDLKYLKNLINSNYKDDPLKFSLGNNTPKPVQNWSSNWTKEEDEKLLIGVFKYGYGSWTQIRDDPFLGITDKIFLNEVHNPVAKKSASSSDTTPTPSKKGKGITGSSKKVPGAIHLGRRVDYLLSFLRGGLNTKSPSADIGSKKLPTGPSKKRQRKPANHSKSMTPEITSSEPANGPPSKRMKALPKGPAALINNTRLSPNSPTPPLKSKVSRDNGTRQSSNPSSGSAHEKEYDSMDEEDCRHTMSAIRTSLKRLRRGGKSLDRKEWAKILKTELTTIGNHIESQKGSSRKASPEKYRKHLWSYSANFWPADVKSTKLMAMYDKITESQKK

For some assays here: Potency and affinity values are given separately.

Chain of Protein translocase subunit SecA (Escherichia coli (strain K12)) (P10408 whole entry): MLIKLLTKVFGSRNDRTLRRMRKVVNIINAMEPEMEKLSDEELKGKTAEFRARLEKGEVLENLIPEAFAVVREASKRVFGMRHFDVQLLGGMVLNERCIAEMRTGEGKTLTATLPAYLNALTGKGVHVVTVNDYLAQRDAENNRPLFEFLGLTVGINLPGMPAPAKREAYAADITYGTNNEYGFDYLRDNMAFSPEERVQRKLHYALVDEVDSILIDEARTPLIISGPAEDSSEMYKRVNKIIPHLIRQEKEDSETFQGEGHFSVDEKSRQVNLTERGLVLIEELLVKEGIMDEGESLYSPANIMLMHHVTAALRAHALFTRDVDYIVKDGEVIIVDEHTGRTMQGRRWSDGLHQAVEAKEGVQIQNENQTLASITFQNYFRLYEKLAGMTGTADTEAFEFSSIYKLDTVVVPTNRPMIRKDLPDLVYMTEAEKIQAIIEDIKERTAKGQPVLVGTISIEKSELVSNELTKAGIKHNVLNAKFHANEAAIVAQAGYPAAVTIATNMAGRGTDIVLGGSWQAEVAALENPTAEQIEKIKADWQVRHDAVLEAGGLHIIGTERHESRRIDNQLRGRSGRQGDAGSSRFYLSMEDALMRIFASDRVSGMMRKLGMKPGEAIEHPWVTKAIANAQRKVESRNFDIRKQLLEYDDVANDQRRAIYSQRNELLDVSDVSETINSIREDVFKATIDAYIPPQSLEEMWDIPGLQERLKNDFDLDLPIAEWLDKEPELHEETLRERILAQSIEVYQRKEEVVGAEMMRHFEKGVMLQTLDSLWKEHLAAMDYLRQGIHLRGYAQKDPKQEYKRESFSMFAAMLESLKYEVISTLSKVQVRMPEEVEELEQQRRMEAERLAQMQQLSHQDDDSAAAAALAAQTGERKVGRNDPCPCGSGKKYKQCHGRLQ

Turning to `CC(C)NC(=O)N1CCN(Cc2ccccn2)CC2(CC(=O)N(C)C2)C1` (stereo not given), the Percent Effect is -6.73% in test [1]; 11.7% in test [2]; 1.64% in test [3]; -0.563% in [4]; -2.28% in [5]; 2.49% in test [6]. In addition, the Percent Effect in test [7] is 13.5%; in test [8] it was 0%; in test [9] it was 0%; in test [10], -7.79%.
As for `COCc1ncc(CN2CCC(Oc3ccccc3OC)CC2)cn1`, the Percent Effect in test [1] was -4.09%; in [2], 2.7%; in test [3], 1.93%; in test [4], -3.59%; in [5], 3.85%; in [6] it was 9.59%. Moreover, the Percent Effect in test [7] is 1.55%; in test [8] it was 5.85%; in test [9], 14.6%; in [10] it was -3.8%.
For `COc1ccc(C2CC(=O)Nc3c2cnn3C2CCCC2)cc1` (stereo not given), the Percent Effect in test [1] was -8.84%; in test [2], -2.7%; in test [3], -0.717%; in [4], 2.62%; in [5] it was 2.45%; in test [6], 5.31%. Further, the Percent Effect in test [7] is 8.51%; in [8] it was 6.92%; in test [9], 4.88%; in test [10], -1.74%.
Take `c1ccc(OCc2nnc3n2CCN(CC2CCOCC2)C3)nc1`: the Percent Effect is -2.49% in test [1]; 1.3% in test [2]; -1.26% in test [3]; -1.07% in [4]; -2.43% in test [5]; -0.0883% in test [6]. The Percent Effect in test [7] is -3.47%; in test [8] it was 0.526%; in [9], -89.7%; in [10] it was -2.56%.
As for `Cc1ccc(S(=O)(=O)N2CCC3(CC(C(=O)NCC4CC4)=NO3)C2)cc1` (stereo not given), the Percent Effect in test [1] was -5.9%; in [2], 6.49%; in [3], -4.73%; in test [4], -4.38%; in test [5], 0%; in [6], 18.3%. Besides, the Percent Effect in test [7] is 5.59%; in test [8] it was 1.58%; in test [9], 7.69%; in [10], -3.09%.
For the compound `O=c1c(-c2ccnc(NC3CCOCC3)n2)cnc2sc(Cl)cn12`, the Percent Effect in [1] was 5.59%; in test [2] it was 16%; in test [3] it was -4.95%; in test [4] it was -8.63%; in test [5] it was -2.66%; in test [6] it was 17.7%. In addition, the Percent Effect is 12% in test [7], 1.58% in test [8], 0% in [9] and -10.8% in test [10].
In the case of `O=C(Nc1cccc(N2CCCC2)c1)C1CCCN1c1nccs1` (stereo not given), the Percent Effect is -2.06% in [1]; -15.4% in test [2]; 6.8% in test [3]; 8.92% in test [4]; -1.23% in [5]; 1.79% in test [6]. Moreover, the Percent Effect in test [7] is -2.5%; in test [8], 8.13%; in test [9] it was -1.21%; in [10], -2.52%.
On to `CNc1cccc(C2CCCN(C(C)=O)C2)n1` (stereo not given), for which the Percent Effect was 1.36% in test [1]; 6.67% in test [2]; -7.25% in [3]; -6.71% in test [4]; 3.98% in test [5]; 14.1% in [6]. The Percent Effect was 17.4% in test [7], 1.06% in test [8], 5% in test [9] and -14.4% in test [10].
On to `CCOc1ncccc1NC(=O)NC1CCN(S(C)(=O)=O)CC1`, for which the Percent Effect in test [1] was -4.68%; in test [2], 2.6%; in test [3], -7.28%; in test [4], -6.34%; in test [5], -6.76%; in [6] it was 8.25%. Moreover, the Percent Effect in test [7] is 25.1%; in test [8], 0.98%; in test [9], 4.71%; in [10] it was -11.6%.
For the compound `CCCNC(=O)NCc1cccnc1OC`, the Percent Effect in [1] was -1.2%; in test [2], 13.3%; in [3], 0.677%; in test [4], -0.803%; in test [5], 2.66%; in test [6], 14.2%. Besides, the Percent Effect in [7] is 18.8%; in [8] it was 2.63%; in test [9] it was 10.3%; in [10], -6.38%.
On to `c1cnn(CC2CCCN2Cc2nc(-c3ccoc3)no2)c1` (stereo not given), for which the Percent Effect is -4.7% in test [1]; 5.33% in test [2]; 2.88% in [3]; 3.41% in test [4]; -4.88% in [5]; 10.3% in test [6]. The Percent Effect is -9.56% in [7], 4.74% in test [8], 7.69% in [9] and -12.5% in test [10].
